Shown are actives, neighbours in structure and some others; about 3.1% of the full set was active somewhere.
BoNT-F LC inh: BoNT/F light chain protease inhibitors, primary screen, biochemical, flow cytometry, MLPCN library; Botulinum neurotoxin type F light chain protease (Clostridium botulinum); Multiplex microsphere protease cleavage assay; inhibition, % at 10 µM; actives 0.22% (n = 360,000); AID 588497, 2011; in the data active = inhibition above about 35%, passing the limit was not always enough; inconclusive = no clear call, values can overlap the other calls; also: plate controls were buffer without enzyme for full effect and enzyme alone for no effect
BoNT A protease: BoNT/A light chain protease inhibitors, primary screen, biochemical, flow cytometry, MLPCN library | inhibition, % at 10 µM | multiplex microsphere protease substrate cleavage | actives 0.17% (n = 360,000) | Botulinum neurotoxin type A light chain protease (Clostridium botulinum A str. ATCC 3502); also: plate controls were buffer without enzyme for full effect and enzyme alone for no effect
Autofluor counter: flagged as autofluorescent in microsphere protease counterscreen; fluorescence intensity (concentration not given with the values); AID 624483; actives 3.1% (n = 360,000); compound autofluorescence counterscreen, microsphere flow cytometry; hits give high values; in the data active = fluorescence intensity above about 16000; inconclusive = no clear call, values can overlap the other calls
Anthrax LF prot: Bacillus anthracis LF protease inhibitors, primary screen, biochemical, multiplex microsphere, MLPCN library | Lethal factor (Bacillus anthracis), P15917 | multiplex microsphere protease cleavage assay | inhibition, % at 10 µM | actives 0.12% (n = 360,000) | AID 588501, 2011; also: plate controls were buffer without enzyme for full effect and enzyme alone for no effect
Target sequence (P15917 whole entry, looked up): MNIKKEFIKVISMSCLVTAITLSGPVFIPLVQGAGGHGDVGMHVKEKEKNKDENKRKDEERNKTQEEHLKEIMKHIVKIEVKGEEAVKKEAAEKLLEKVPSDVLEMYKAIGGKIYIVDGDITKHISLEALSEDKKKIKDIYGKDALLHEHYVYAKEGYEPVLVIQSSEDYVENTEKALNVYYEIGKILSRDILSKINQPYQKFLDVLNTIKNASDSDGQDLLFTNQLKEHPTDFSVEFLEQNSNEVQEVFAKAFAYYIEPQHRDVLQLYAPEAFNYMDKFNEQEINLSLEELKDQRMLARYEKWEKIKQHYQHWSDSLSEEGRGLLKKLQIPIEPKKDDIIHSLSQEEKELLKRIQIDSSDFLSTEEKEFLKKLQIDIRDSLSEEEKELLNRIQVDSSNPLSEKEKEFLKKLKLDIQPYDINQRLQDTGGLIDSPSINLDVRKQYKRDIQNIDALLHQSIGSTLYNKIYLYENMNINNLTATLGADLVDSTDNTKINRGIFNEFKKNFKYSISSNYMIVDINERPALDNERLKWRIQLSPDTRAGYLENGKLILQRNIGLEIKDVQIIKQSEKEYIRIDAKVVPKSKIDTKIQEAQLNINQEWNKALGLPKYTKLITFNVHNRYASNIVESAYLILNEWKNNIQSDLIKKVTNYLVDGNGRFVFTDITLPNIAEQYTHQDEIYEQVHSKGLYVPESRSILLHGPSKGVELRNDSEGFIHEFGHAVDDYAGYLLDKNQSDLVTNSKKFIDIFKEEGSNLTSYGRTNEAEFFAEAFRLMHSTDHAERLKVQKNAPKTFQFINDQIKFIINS
SSB-PriA inh: inhibitors of Klebsiella pneumoniae PriA binding to SSB C-terminal tail, primary screen, biochemical, AlphaScreen. PriA–SSB C-terminal tail interaction (Klebsiella pneumoniae). AlphaScreen SSBct-PriA binding, biotinylated peptide. inhibition, % at 33 µM. actives 0.6% (n = 430,000); in the data active = inhibition mostly above about 37%, no sharp cut-off; inactive = mostly below about 20%;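 also: plate controls were negative control peptide for no effect and reference peptide for full effect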
Active calls of the source: *; ? = inconclusive; nt = no result given. Rule as the data show it, unless noted: active = inhibition above about 30%; inconclusive = no clear call, values can overlap the other calls; inactive = below that.

SMILES | BoNT-F LC inh | BoNT A protease | Autofluor counter | Anthrax LF prot | SSB-PriA inh
CCOC(=O)N1CCN(C(=O)c2ccc(C)c(S(=O)(=O)Nc3cccc(C)c3C)c2)CC1 | -16.1 | ? | 9944 | 1.9 | 1.1
O=C(C1CC(c2ccc(F)cc2)=NO1)N1CCN(c2ccccc2)CC1 (stereo unspecified) | -7.7 | -0.6 | 4612 | -1.9 | 2.5
Cc1[nH]c2ccccc2c1C=NNC(=O)c1cc(-c2ccncc2)nc2ccccc12 | nt | nt | nt | nt | 14.6
COc1ccc(Nc2nc(NC(C)(C)C)nc(N3CCCC3)n2)c(OC)c1 | -26.3 | -1.5 | 11826 | -6.4 | 44.5*
COc1cccc2cc(-c3nnc(NC(=O)c4cccc(S(C)(=O)=O)c4)o3)oc12 | nt | nt | nt | nt | 90.0*
S=C(Nc1ccc(Cl)cc1)N1CCN(C2CCCCC2)CC1 | 0.5 | 1.1 | 21880* | -0.1 | -9.2
Cc1csc(CN2CCN(C(=O)c3ccc(S(=O)(=O)N4CCOCC4)cc3)CC2)n1 | nt | nt | nt | nt | -6.0
CC(CN1CCN(C)CC1)OC(=O)c1ccc(Cl)cc1 (stereo unspecified) | -34.8 | -1.0 | 4731 | -4.4 | -7.5
CCCOP(=O)(c1ccc(N(C)C)cc1)C(O)c1cccnc1 (stereo unspecified) | -4.0 | -0.9 | 19815* | -1.2 | 2.0
COc1cc(CN2CCN(c3cccc(C)c3C)CC2)cc(Br)c1O | -9.2 | ? | 23780* | -5.2 | 33.3
COc1ccc(N2CCCS2(=O)=O)cc1NC(=O)C(=O)NCCc1ccccc1 | nt | nt | nt | nt | 12.0
O=C(O)c1cccc(NS(=O)(=O)/C=C/c2ccccc2)c1 | -0.5 | 1.7 | 19766* | -6.4 | -17.5
COCCNC(=O)Cc1cc(=O)oc2cc(C)ccc12 | nt | nt | nt | nt | -13.0
COC(=O)C(O)(c1ccc(NC(=S)NC(=O)c2ccccc2)cc1)C(F)(F)F (stereo unspecified) | -3.4 | -3.1 | 16903* | -1.0 | -0.6
CN(C)C(=O)N1CCC(C(=O)NCc2ccccc2)CC1 | 3.7 | 1.2 | 6437 | -0.4 | -20.4
COC(=O)c1c(NC(=O)Cc2cccs2)sc2c1CCCC2 | -11.6 | 0.0 | 2143 | -0.2 | -5.6
C=CCOC(=O)c1cc(-c2ccc(/C=C3\C(=O)NC(=O)C(C#N)=C3C)o2)ccc1Cl | 1.9 | 0.6 | 5030 | 2.5 | 13.2
Cc1cccc(N2CCN(c3ncc(S(=O)(=O)c4ccc(C)c(C)c4)c(N)n3)CC2)c1 | nt | nt | nt | nt | -5.0
C=CCn1c(SCC(=O)N2CCCC2)nc2scc(-c3ccc(C)o3)c2c1=O | nt | nt | nt | nt | -8.0
Cc1cc(C)n2nc(-c3sccc3-n3cccc3)cc2n1 | -5.8 | -1.3 | 3098 | -3.5 | 4.8
O=C(NCC[C@H](O)C1CC1)C(=O)Nc1ccccc1Cl | nt | nt | nt | nt | -20.0
Cc1cc([N+](=O)[O-])cc(C)c1OCC(=O)NN=Cc1ccc(OC(=O)c2ccccc2)cc1 | nt | nt | nt | nt | 1.7
O=C(O)/C=C/C(=O)NNC(=O)c1ccccc1Br | 6.2 | 4.7 | 20690* | -15.8 | 0.3
Cc1ccc(C2CC2c2n[nH]c(=S)n2-c2ccc(C)cc2)cc1 (stereo unspecified) | -2.0 | ? | 24709* | -3.3 | 0.6
Cc1c(Cc2ccccc2)sc(NC(=O)c2ccco2)c1C(N)=O | -5.0 | -0.4 | 5792 | -0.2 | 2.1
SMILES | BoNT-F LC inh | BoNT A protease | Autofluor counter | Anthrax LF prot | SSB-PriA inh
CCN1C(=O)[C@@H]2[C@@H](c3ccc(SC4CCCCC4)cc3)N3CCCC[C@@]3(C(=O)OC)[C@@H]2C1=O | 27.2 | -1.5 | 16473* | 6.8 | 12.4
CC(C)C(=O)N1CCN(c2ccc(NC(=O)c3ccc4c(c3)OCCO4)cc2Cl)CC1 | 1.1 | ? | 16164* | -4.8 | -5.1
CCn1nc(NS(=O)(=O)c2ccc(F)cc2)c2cc3cccc(C)c3nc21 | -3.6 | -0.1 | 5722 | -0.3 | -0.3
CC(=O)c1cccc(S(=O)(=O)N(CCCO)Cc2cc3ccc(C)cc3[nH]c2=O)c1 | -6.8 | -6.1 | 24495* | -0.5 | -2.1
O=C(NC1CCN(c2cc(C3CC3)[nH]n2)CC1)c1ccco1 | nt | nt | nt | nt | -8.0
CC(CCc1ccccc1)C(=O)NO (stereo unspecified) | 2.4 | 0.0 | 23384* | 0.7 | -9.2
CN(C)c1ccc(/C=C/c2ccc3ccccc3[n+]2C)cc1 | -35.2 | 9.3 | 2045 | -4.0 | 13.7
CN1CCN(C(=O)CSc2cccc3cccnc23)CC1 | nt | nt | nt | nt | 69.2
O=C1/C(=C/c2cccnc2)Oc2c1ccc1c2CN(CCN2CCOCC2)CO1 | nt | nt | nt | nt | -31.0
COc1cc(S(=O)(=O)Nc2cccc(C(=O)O)c2)c(OC)cc1Cl | 5.5 | ? | 20274* | 0.3 | -4.2
Cc1cccc(CN(C)C)c1OC(=O)N(C)C | 5.9 | ? | 20578* | -1.5 | -7.6
CCCCn1c(=O)c(C(=O)c2ccccc2)nc2ccccc21 | -7.0 | -6.7 | 21629* | -1.2 | -2.5
COC(=O)C1=C(C)Nc2ncnn2C1c1ccnn1C (stereo unspecified) | nt | nt | nt | nt | -18.0
O=C(Nc1ccc(N2CCCS2(=O)=O)cc1)c1cccs1 | nt | nt | nt | nt | -4.0
CC(=NNc1ccc2nncn2n1)c1ccc(Cl)s1 | nt | nt | nt | nt | -11.9
